Results from the OligoGym collection.

target: C1orf106; assay: pooled miR-30 sensor sort-seq; sequence = guide strand; details: shRNA
Also: reference of the scale not given here.

Sequence	sensor-assay potency score (higher = more potent)
TATTGAAGTATTTAGCACTAAA	-0.989
TTCAGGTACAAAGACTTGCACA	-0.854
TAGAACCAGAGCACAGAGCGTT	-0.706
TATATAAGGAGATAGAGGCTGT	0.0357
TAAAACATAATCATATCACAGG	-0.615
TTCTCCTCCAGGCACAGCCGAC	-1.78
TAGCTGAGGACACAGCCACTTG	-1.67
TTGAGCTCCTCGGACACGGCGG	-0.833
TTATTGAAGTATTTAGCACTAA	-0.34

target: C1orf109; assay: as above; details: shRNA

Sequence	sensor-assay potency score (higher = more potent)
TTTCTCTTCAGGTACGACTTTC	-0.727
TGACAAAAGACACAAAACCAGG	-1.47
TTGAAAAATATCTATACCCTTT	-0.465
TTTTTAAAAAAAGACAACCTAA	-0.867
TTCTTTAGAAACATCAGGGTTC	0.139
ATCTTGTACAAGATCCTGGTGT	-0.231
TATGTATCGATGATAGCACGTT	0.283
TAGATGAAGGCAGCAGACCTTG	-1.04
TATCTTGTACAAGATCCTGGTG	-0.3
TTATTAATAATAGTTATCTGGT	0.0251
TAAATAGACACTGAAAAGGTAT	-0.303
TTTAGGTCCACAATAGAGGAAA	-1.1
